Screening data: PubChem, National Center for Advancing Translational Sciences (NCATS)
Only some compounds are listed: those with a hit (about 21% of all), similar ones and a draw of the others.
CHX counter – Cycloheximide Counterscreen for Small Molecule Inhibitors of Shiga Toxin; cell reporter, cycloheximide protein synthesis inhibition counterscreen; max response, %; 300,000 tested, 12% active; in the data active means max response mostly above about 13%, no sharp cut-off; inactive means mostly below about 14%; further: read at 38.3 µM for the half of the compounds with a filed dose; 0% is about no effect
Pf growth 96h – Primary qHTS for delayed death inhibitors of the malarial parasite plastid, 96 hour incubation | Potency, µM (titrated, usually from 28.7 µM), for the others: at the top dose activity change, negative = inhibition, most hits filed as inhibitors | AID 504834, 2011 | 320,000 tested, 6.9% active | P. falciparum luciferase reporter growth, 96 h; further: potency means the concentration at half of the fitted maximal effect; on the % scale 0 is the no-effect control and ±100 the full control effect
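Readout is luminescence from an integrated firefly luciferase in P. falciparum. Red cells, 2% hematocrit and 0.05% parasitemia final, were cultured with compound through two parasite generations (96 hours) at 37 C, 5% CO2.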
Pf growth 48h – Primary qHTS for delayed death inhibitors of the malarial parasite plastid, 48 hour incubation. P. falciparum luciferase growth in erythrocytes, 48 h. Potency, µM (doses to about 28.7 µM), without a hit: at the highest dose activity change, negative = inhibition, usual class: inhibitors. 310,000 tested, 5.9% active; further: potency means the concentration at half of the fitted maximal effect; on the % scale 0 is the no-effect control and ±100 the full control effect
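First compound was added to culture medium, then infected red cells at 0.1% parasitemia and 2% hematocrit (final). After incubation at 37 C under 5% CO2, luciferase detection reagent was dispensed and light output recorded.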
Shiga toxin inh – A qHTS for Small Molecule Inhibitors of Shiga Toxin; inhibition, % at 38.7 µM; Vero cells, Shiga toxin protein synthesis inhibition reporter; 290,000 tested, 9.2% active; in the data active means inhibition mostly above about 28%, no sharp cut-off; inactive means mostly below about 43%; further: 0% is about no effect
NS1 function inh – qHTS Assay for Inhibitors of Influenza NS1 Protein Function; Potency, µM (top dose mostly 46.1 µM), for the others: top-dose activity, positive = more growth; 270,000 tested, 0.4% active; calls by dose curve; further: potency means the concentration at half of the fitted maximal effect; actives are rising curves; nearly all actives have a fitted effect of over 50% in size
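Read-out: OD600 growth recovery of NS1-expressing budding yeast. Cells grown overnight at 30C in -URA glucose medium, washed, resuspended and diluted 1:100 in 2% galactose assay medium, pH 6.0. Same strain lacking NS1 served as positive control.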
* marks the source's active call; other numbers are inactive results; ? = inconclusive; . = no result given. Unless noted, the call rests on the fitted dose curve; in most records, active means well fitted inhibition curve with a large enough effect; inconclusive means small, poorly fitted or top-dose-only effect, or another doubt; inactive means no such curve, though single readings can be large or run the other way.

SMILES | CHX counter | Pf growth 96h | Pf growth 48h | Shiga toxin inh | NS1 function inh
CCOc1ccc(NC(=O)CN(C)C(=O)c2csc3c2CCCC3)cc1OCC | . | ? | 13.1µM* | . | .
C=CCc1cccc([C@@H]2[C@@H](C)CC[C@H]3C(=O)N4[C@@H](c5cc(OC)c(OC)c(OC)c5)c5[nH]c6ccccc6c5C[C@H]4C(=O)N23)c1 | -2.8 | ? | 4.15µM* | -4.9 | 22.4µM*
O=C(N/N=C/c1cccnc1)c1cccc(NC(=O)c2cccc(Br)c2)c1 | 14.2 | -14.7% | -22.7% | 11.4 | 10.4%
CCOC(=O)C1=C(COC(=O)CCOc2ccccc2)NC(=O)NC1C (configuration not stated) | . | ? | -20.3% | . | .
COc1cccc(CNc2ccc(C)c(Cl)c2)c1 | 38.7* | ? | 7.7% | 64.4* | -6.7%
Cc1onc(-c2ccccc2Cl)c1C(=O)Nc1sc2c(c1C#N)CCC2 | -4.0 | . | ? | 38.0 | -47.0%
c1ccc(CSc2n[nH]c(-c3ccco3)n2)cc1 | 20.0* | 71.7% | 46.4% | 81.2* | -96.2%
Cc1cc(=O)[nH]c(SCC(=O)c2ccc(F)c(C)c2)n1 | 13.6* | 0.262µM* | ? | 25.9 | 12.5%
O=C(NCCc1ccc2c(c1)OCCO2)c1cccc(F)c1 | 51.3* | -76.3% | 58.2% | 43.4* | -3.3%
CCC1CCCCN1C(=O)CSc1nnc(-c2c[nH]c3ccccc23)o1 (configuration not stated) | 16.2* | -6.9% | . | 28.4 | 5.7%
COCCN1Cc2cccc(C(=O)NC(C)CCc3ccco3)c2C1=O (configuration not stated) | 6.7 | -26.9% | -0.4% | -16.0 | .
Cc1cccc(C)c1OCC(O)CN1CCN(c2ccccc2)CC1 (configuration not stated) | -6.0 | 19.9% | -1.2% | 22.9 | -1.9%
O=C(O)CCCCCCNS(=O)(=O)c1ccccc1 | -5.0 | 10.1% | . | 1.1 | 8.6%
COc1ccc(CCNC(=S)NCc2ccc(Cl)c(Cl)c2)cc1OC | -3.0 | 25.1% | ? | -10.7 | -0.2%
C=CCNc1nc(-c2ccc([N+](=O)[O-])cc2)cs1 | 56.0* | 40.5% | 225.4% | 62.7* | -0.4%
COc1ccc(/C(C)=N/OCC(=O)Nc2nc3ccccc3s2)cc1 | 12.1* | 37.3% | 31.0% | -1.7 | 10.5%
Cn1cccc1C(=O)OCC(=O)Nc1ccc2c(c1)CCC2 | 24.7 | 91.8% | 129.0% | 63.3 | -25.8%
O=C(COC(=O)c1ccc(N2CCOCC2)c([N+](=O)[O-])c1)Nc1ccc2c(c1)OCO2 | -4.8 | 23.8% | 11.7% | 18.8 | 23.9%
CCC(C)NC(=S)Nc1ccc(F)cc1 (configuration not stated) | 0.7 | -4.1% | 12.0% | 25.7 | 2.3%
COC(=O)c1ccc(S(=O)(=O)N2CCN(C(c3ccccc3)c3ccccc3)CC2)n1C | 1.0 | ? | 10.4µM* | -4.6 | 4.9%
O=C(NCCCN1CCN(c2ccc(F)cc2)CC1)c1cccc(N2CCCC2=O)c1 | 0.3 | . | 11.7µM* | -5.4 | -2.1%
O=C(/C=C/c1ccc(Cl)cc1)NCCc1ccccc1 | 39.6 | -35.0% | 35.2% | 21.7 | -32.2%
CS(=O)(=O)N1CCN(C(=O)Cc2ccccc2Cl)CC1 | -0.3 | ? | 4.7% | -15.2 | 2.5%
CCCCc1cc(=O)oc2cc(OCC(=O)NC3CCN(Cc4ccccc4)CC3)ccc12 | -2.5 | ? | ? | -2.4 | 9.6%
COc1ccc(-c2cn3ccccc3n2)cc1[N+](=O)[O-] | 66.6* | 161.7% | 146.5% | 96.4* | -8.2%
SMILES | CHX counter | Pf growth 96h | Pf growth 48h | Shiga toxin inh | NS1 function inh
Cc1nn(C)cc1NC(=O)CC12CC3CC(CC(C3)C1)C2 | -3.6 | 31.5% | 6.9% | -4.5 | -2.6%
CCC1C(=NO)C(CC)C(c2ccccc2)NC1c1ccccc1 (configuration not stated) | 8.1 | -28.6% | 11.7µM* | -17.5 | -9.6%
COCCNC(=O)c1cc2c(s1)-c1ccc(Cl)cc1SC2 | 43.8* | -27.6% | 139.4% | 91.3* | -2.2%
O=C(Cc1cccs1)N/N=C/C(Cl)=C/c1ccccc1 | 31.5* | ? | 77.4% | 117.8* | .
Cc1cc2c(cc1S(=O)(=O)NCc1ccc(N(C)C)cc1)OCC(=O)N2 | 3.9 | ? | -16.4% | 7.5 | -22.9%
COc1cc(C(c2c(C)[nH][nH]c2=O)c2c(C)[nH][nH]c2=O)ccc1OCc1ccc([N+](=O)[O-])cc1 | 24.9* | 146.1% | ? | 51.7 | 13.2%
COc1ccccc1CN1CCC(CNS(=O)(=O)c2cc(-c3cc(C)no3)ccc2OC)CC1 | 1.8 | -18.2% | ? | -4.9 | 5.8%
Cc1ccc(N(CCO)C(=S)Nc2ccccc2)cc1 | -2.2 | ? | 43.3% | 17.9 | 3.2%
O=C(N/N=C/c1ccccc1)c1[nH]c2ccc(Br)cc2c1-c1ccccc1 | 0.2 | 38.3% | 13.6% | -9.6 | -3.5%
CCN(CC)S(=O)(=O)c1cccc(C(=O)N/N=C/c2ccc([N+](=O)[O-])o2)c1 | 10.8 | 4.15µM* | ? | 21.0 | .
OCCN1CN=C(Nc2nc3ccccc3o2)NC1 | -1.3 | -33.2% | 46.4% | -4.0 | ?
COc1ccc(/C=C/C(=O)OCC(=O)c2c[nH]c3ccccc23)cc1 | . | 1.9% | 3.5% | . | .
O=C(NNc1ccccc1F)c1ccccc1 | 4.9 | 12.9% | 3.9% | 21.9 | -1.1%
Cc1ccc(OCCOCCN(C)C)c(Cl)c1 | -1.0 | ? | 40.7% | -2.8 | 3.0%
Cc1cc(OCC(=O)N(Cc2ccccc2)C2CCS(=O)(=O)C2)ccc1Cl (configuration not stated) | -2.6 | ? | 2.0% | -3.7 | 0.7%
CC(Nc1ccc2c(c1)OCCO2)C(=O)Nc1ccc2c(c1)OCO2 (configuration not stated) | 18.3 | 33.4% | 28.5% | 36.0 | .
COC(=O)/C(C#N)=C/N(C)C | -0.9 | 46.0% | 2.33µM* | 16.7 | -4.5%
COc1ccccc1C1=NOC(Cn2c(NCCCO)nc3c2c(=O)n(C)c(=O)n3C)C1 (configuration not stated) | -1.1 | -16.4% | 17.9% | 8.6 | -2.6%
COc1cc(NC(=S)NC(=O)c2cccs2)ccc1NC(=O)C(C)C | 22.7* | -18.0% | 1.7% | 56.3* | 7.5%
C=CCOc1ccc2c(=O)n(C)c3ccccc3c2c1 | 8.6 | . | . | 7.5 | .
CC(Sc1nc2ccccc2c(=O)n1C)C(=O)Nc1ccc2c(c1)OCCO2 (configuration not stated) | . | 0.165µM* | 0.147µM* | . | .
CC1(C)CC(=O)C(C2C3=C(CC(C)(C)CC3=O)OC3=C2C(=O)CC(C)(C)C3)=C(O)C1 | 1.9 | 14.5% | 4.4% | 16.2 | -0.5%
CN1C(=O)c2ccc(NC(=O)c3ccc(Cl)cc3Cl)cc2C1=O | 22.0* | ? | 30.3% | 14.1 | -17.2%
COc1ccc(OCc2cc(C(=O)N3CCCCCCC3)no2)c(Cl)c1 | 40.2* | 21.8% | ? | 60.9* | -18.2%
O=C(NNC1=C(C(=O)C(F)(F)F)CCC1)c1cccc(Cl)c1 | 27.7* | . | 8.0% | 85.1* | -148.3%
Oc1ccccc1-c1nc(N2CCCC2)c2ccccc2n1 | -4.3 | 4.15µM* | . | -16.2 | -2.4%
Cc1ccc(-c2cc(C(F)F)n3ncc(C(=O)Nc4c(C)nn(Cc5c(Cl)cccc5Cl)c4C)c3n2)cc1 | -3.8 | 2.33µM* | ? | -1.2 | ?
